Test results as given in PubChem BioAssay (EPA / NIEHS).
“And” between values parts separate entries of the source, which are not always exact repeats. Identical values can stand only once. The source made the active and inactive calls. The calls were made as follows: active = hit-call score of the fitted dose curve at least 0.9, where 1 is the maximum; inactive = score below 0.9.

Experiments:
[1] = target: Bile acid receptor (Homo sapiens) (UniProt Q96RI1); assay: ATG_IR1_CIS: Attagene CIS-FACTORIAL HepG2 Assay for human Nuclear Receptor Subfamily 1 Group H Member 4 (NR1H4), IR1 submotif (AID 2282946); conditions: IR1 reporter transcription, actives raise or lower the signal
Bile acid receptor (Homo sapiens), sequence (Q96RI1 whole entry, looked up): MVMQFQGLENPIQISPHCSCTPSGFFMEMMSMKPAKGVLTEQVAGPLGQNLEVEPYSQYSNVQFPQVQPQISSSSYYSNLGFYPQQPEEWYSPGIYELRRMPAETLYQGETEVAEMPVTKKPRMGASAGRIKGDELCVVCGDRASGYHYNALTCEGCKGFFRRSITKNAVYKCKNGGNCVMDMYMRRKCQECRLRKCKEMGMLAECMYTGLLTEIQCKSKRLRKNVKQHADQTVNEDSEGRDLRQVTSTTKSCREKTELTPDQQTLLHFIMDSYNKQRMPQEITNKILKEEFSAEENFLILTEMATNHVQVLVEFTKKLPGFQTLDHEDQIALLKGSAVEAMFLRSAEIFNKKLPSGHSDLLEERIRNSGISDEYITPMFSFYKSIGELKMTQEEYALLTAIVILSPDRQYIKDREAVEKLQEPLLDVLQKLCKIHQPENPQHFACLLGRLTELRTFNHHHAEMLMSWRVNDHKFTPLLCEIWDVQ
How it was run: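 Fluorescence of capillary-separated, HpaI-digested RT-PCR reporter products gave IR1-element mRNA induction in HepG2 cells 24 h after dosing. Endogenous transcription factors drove the cis-regulated reporters; activity was fitted bidirectionally against DMSO.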

[2] = ATG_GRE_CIS: Attagene CIS-FACTORIAL HepG2 Assay for human Glucocorticoid Response Elements (GRE) (AID 2282947); conditions: HepG2 GRE cis-reporter, Attagene multiplex mRNA; actives raise or lower the signal
How it was run: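 Fluorescence intensity of reporter-specific cDNA fragments, separated by capillary electrophoresis, provides the signal. Constructs carry cis-regulating promoters in transiently transfected HepG2 liver cells; 24 h incubation; fitting is bidirectional against DMSO.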

[3] = ATG_ISRE_CIS: Attagene CIS-FACTORIAL HepG2 Assay for human Interferon Regulatory Factor 1 (IRF1) binding to an Interferon-Stimulated Response Element (ISRE) (AID 2282948); conditions: HepG2 ISRE cis-reporter (Attagene), mRNA transcription readout; actives raise or lower the signal
How it was run: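 Uses HepG2 liver cells transfected with cis-regulated reporters and measures mRNA 24 h post-dosing through RT-PCR, primer-extension labelling and capillary electrophoresis, with DMSO as negative control.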

[4] = ATG_M_32_CIS: Attagene CIS-FACTORIAL HepG2 Assay for M32 Transcription Factor (Internal Marker) (AID 2282949); conditions: HepG2 Attagene cis-factorial M32 reporter, mRNA; actives raise or lower the signal;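 also: background control marker of the multiplexed CIS panel rather than a real target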
How it was run: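 HepG2 human liver cells transiently transfected with cis-promoter-driven multiple reporter transcription units, dosed 24 h. Reporter mRNA quantified by RT-PCR, FAM-labelled primer extension, HpaI digest and capillary electrophoresis; bidirectional fit versus DMSO baseline.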

[5] = ATG_M_06_CIS: Attagene CIS-FACTORIAL HepG2 Assay for M06 Transcription Factor (Internal Marker) (AID 2282950); conditions: HepG2 Attagene CIS-FACTORIAL M06 internal marker reporter; actives raise or lower the signal
How it was run: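 One of many multiplexed endpoints: HepG2 reporter mRNA after 24 h dosing, detected by RT-PCR and capillary electrophoresis fluorescence; gain or loss of signal analysed against DMSO.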

[6] = target: Hypoxia-inducible factor 1-alpha (Homo sapiens) (UniProt Q16665); assay: ATG_HIF1a_CIS: Attagene CIS-FACTORIAL HepG2 Assay for human Hypoxia Inducible Factor 1 (HIF1A) (AID 2282951); conditions: HepG2 Attagene cis-factorial HIF1a reporter transcription; actives raise or lower the signal
Hypoxia-inducible factor 1-alpha (Homo sapiens), sequence (Q16665 whole entry, looked up): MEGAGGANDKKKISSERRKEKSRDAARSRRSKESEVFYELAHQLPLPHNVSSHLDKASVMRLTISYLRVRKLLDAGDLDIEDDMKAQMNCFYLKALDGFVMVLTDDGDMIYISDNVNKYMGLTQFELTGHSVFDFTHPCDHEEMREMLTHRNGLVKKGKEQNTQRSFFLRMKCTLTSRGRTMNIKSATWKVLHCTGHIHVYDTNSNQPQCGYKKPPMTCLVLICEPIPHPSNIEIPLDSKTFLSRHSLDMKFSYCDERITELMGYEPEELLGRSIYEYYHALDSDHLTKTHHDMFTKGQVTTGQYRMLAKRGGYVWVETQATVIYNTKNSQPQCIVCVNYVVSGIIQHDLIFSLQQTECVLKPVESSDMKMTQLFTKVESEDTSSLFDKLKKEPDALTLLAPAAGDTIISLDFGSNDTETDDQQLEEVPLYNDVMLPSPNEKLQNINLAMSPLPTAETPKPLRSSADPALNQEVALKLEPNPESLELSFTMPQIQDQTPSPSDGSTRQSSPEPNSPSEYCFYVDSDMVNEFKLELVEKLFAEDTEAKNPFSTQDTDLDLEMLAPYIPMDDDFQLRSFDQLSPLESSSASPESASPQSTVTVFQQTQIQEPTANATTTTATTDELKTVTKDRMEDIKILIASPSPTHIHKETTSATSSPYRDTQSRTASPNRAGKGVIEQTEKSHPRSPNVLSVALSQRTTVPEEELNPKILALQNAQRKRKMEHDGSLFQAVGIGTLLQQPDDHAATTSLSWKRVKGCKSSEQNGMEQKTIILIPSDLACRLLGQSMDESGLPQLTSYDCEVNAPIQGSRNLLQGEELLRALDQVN
How it was run: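 HepG2 cells transiently transfected with multiple cis-regulated reporter transcription units measure endogenous transcription factor activity. After 24 h exposure, reporter mRNA is quantified by RT-PCR with 6-FAM labelling, HpaI digestion and capillary electrophoresis. Bidirectional fitting against DMSO.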

[7] = target: Hepatocyte nuclear factor 6 (Homo sapiens) (UniProt Q9UBC0); assay: ATG_HNF6_CIS: Attagene CIS-FACTORIAL HepG2 Assay for human Hepatocyte Nuclear Factor 6 (HNF6) (AID 2282952); conditions: HepG2 Attagene cis-factorial HNF6 reporter transcription; actives raise or lower the signal
Hepatocyte nuclear factor 6 (Homo sapiens), sequence (Q9UBC0 whole entry, looked up): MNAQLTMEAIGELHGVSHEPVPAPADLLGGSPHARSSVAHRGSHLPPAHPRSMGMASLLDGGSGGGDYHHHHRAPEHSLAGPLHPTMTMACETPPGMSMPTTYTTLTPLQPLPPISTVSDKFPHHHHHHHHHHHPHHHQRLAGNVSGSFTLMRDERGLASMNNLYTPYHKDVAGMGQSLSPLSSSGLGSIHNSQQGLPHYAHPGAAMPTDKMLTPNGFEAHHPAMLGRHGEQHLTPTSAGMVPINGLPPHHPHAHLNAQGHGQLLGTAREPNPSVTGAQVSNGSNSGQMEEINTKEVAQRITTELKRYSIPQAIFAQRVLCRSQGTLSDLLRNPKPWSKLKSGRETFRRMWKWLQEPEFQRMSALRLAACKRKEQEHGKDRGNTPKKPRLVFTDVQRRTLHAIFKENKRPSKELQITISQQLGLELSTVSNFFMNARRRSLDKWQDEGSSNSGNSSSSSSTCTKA
How it was run: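 Endogenous transcription factor activity in human HepG2 liver cells was captured through cis-regulated reporter constructs. After 24 h treatment, reporter mRNA was measured by RT-PCR with capillary electrophoresis, and activity was fitted in both directions relative to DMSO.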

[8] = target: Heat shock factor protein 1 (Homo sapiens) (UniProt Q00613); assay: ATG_HSE_CIS: Attagene CIS-FACTORIAL HepG2 Assay for human Heat Shock Transcription Factor 1 (HSE) (AID 2282953); conditions: HepG2 HSE cis-reporter, Attagene RNA transcription; actives raise or lower the signal
Heat shock factor protein 1 (Homo sapiens), sequence (Q00613 whole entry, looked up): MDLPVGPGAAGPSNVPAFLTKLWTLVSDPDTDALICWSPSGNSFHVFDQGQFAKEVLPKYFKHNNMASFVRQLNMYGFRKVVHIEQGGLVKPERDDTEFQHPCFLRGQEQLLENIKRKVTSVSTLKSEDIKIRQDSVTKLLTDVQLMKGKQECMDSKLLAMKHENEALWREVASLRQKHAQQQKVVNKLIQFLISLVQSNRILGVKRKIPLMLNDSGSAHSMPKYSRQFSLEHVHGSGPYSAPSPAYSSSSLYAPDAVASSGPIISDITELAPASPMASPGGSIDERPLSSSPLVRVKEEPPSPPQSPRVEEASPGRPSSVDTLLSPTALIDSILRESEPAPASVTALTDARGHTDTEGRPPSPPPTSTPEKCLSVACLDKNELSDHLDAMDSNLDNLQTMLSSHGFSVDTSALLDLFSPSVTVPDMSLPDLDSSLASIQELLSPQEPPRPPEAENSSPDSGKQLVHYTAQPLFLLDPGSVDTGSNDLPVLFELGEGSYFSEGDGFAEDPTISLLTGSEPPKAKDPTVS
How it was run: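 Using HepG2 with transfected cis-driven reporter constructs, compound effects on endogenous factor activity are scored as reporter mRNA change at 24 h. Detection: RT-PCR, HpaI digestion, capillary electrophoresis; bidirectional fitting to DMSO.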

[9] = ATG_MRE_CIS: Attagene CIS-FACTORIAL HepG2 Assay for human Metal Responsive Element (MRE) (AID 2282954); conditions: HepG2 MRE cis-reporter transcription, Attagene multiplex; actives raise or lower the signal
How it was run: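 Measured here is mRNA induction from an MRE cis-element reporter in HepG2 after 24 h, quantified by fluorescence of labelled RT-PCR products on capillary electrophoresis; gain- and loss-of-signal fits use DMSO as baseline.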

[10] = target: Paired box protein Pax-6 (Homo sapiens) (UniProt P26367); assay: ATG_Pax6_CIS: Attagene CIS-FACTORIAL HepG2 Assay for human Paired Box 6 (PAX6) (AID 2282956); conditions: HepG2 CIS-FACTORIAL PAX6 reporter transcription, RNA readout; actives raise or lower the signal
Paired box protein Pax-6 (Homo sapiens), sequence (P26367 whole entry, looked up): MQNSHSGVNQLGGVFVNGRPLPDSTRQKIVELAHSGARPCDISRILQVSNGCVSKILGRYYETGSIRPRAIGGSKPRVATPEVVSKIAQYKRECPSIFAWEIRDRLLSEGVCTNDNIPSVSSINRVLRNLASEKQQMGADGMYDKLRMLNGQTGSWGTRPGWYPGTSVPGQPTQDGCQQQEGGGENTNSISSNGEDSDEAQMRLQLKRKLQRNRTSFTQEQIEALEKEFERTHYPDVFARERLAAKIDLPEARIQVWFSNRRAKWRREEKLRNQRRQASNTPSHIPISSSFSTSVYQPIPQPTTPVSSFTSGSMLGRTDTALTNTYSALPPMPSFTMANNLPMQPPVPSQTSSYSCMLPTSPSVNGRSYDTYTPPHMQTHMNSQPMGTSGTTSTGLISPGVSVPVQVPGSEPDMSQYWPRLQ
How it was run: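 DMSO-referenced bidirectional fits of reporter mRNA fluorescence; HepG2 with transient cis-promoter MRTUs, 24 h post-dose, RT-PCR plus capillary electrophoresis detection.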

[11] = ATG_PXRE_CIS: Attagene CIS-FACTORIAL HepG2 Assay for human Pregnane X Receptor Element (PXRE) (AID 2282957); conditions: HepG2 Attagene CIS-FACTORIAL PXRE reporter, mRNA; actives raise or lower the signal
How it was run: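 Endogenous transcription factor activity in HepG2 was gauged through induction of reporter mRNA driven by a cis-regulating promoter element, sampled 24 h post-treatment. Activity was fitted in both directions against DMSO negative control.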

[12] = ATG_PPRE_CIS: Attagene CIS-FACTORIAL HepG2 Assay for human Peroxisome Proliferator-activated Response Element (PPRE) (AID 2282958); conditions: HepG2 PPRE cis-element reporter, Attagene transcription factor profiling; actives raise or lower the signal
How it was run: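 HepG2 cells are transiently transfected with multiplexed cis-promoter reporter units to report endogenous PPAR activity. After 24 h dosing, reporter mRNA is read by RT-PCR and capillary electrophoresis. Fitting is bidirectional against DMSO.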

[13] = ATG_RORE_CIS: Attagene CIS-FACTORIAL HepG2 Assay for human RAR-related Orphan Receptor Element (RORE) (AID 2282959); conditions: HepG2 Attagene cis-factorial RORE reporter, mRNA; actives raise or lower the signal
How it was run: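 HepG2 cells carrying transiently transfected cis-regulated reporter units; RORE-driven reporter mRNA quantified 24 h post-dosing by RT-PCR, 6-FAM primer extension, HpaI digestion and capillary electrophoresis. Bidirectional fit versus DMSO.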

[14] = ATG_Sox_CIS: Attagene CIS-FACTORIAL HepG2 Assay for human SRY-box transcription factor (SOX) (AID 2282960); conditions: HepG2 Attagene cis-factorial SOX reporter, mRNA; actives raise or lower the signal
How it was run: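 HepG2 cells transiently transfected with multiple cis-regulated reporter units, then dosed for 24 h. Reporter mRNA quantified by RT-PCR, fluorescent labelling, HpaI digestion and capillary electrophoresis; bidirectional fit versus DMSO.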

[15] = target: Transcription factor Sp1 (Homo sapiens) (UniProt P08047); assay: ATG_Sp1_CIS: Attagene CIS-FACTORIAL HepG2 Assay for human Specificity Protein 1 (Sp1) (AID 2282961); conditions: HepG2 Sp1 cis-reporter transcription, actives raise or lower the signal
Transcription factor Sp1 (Homo sapiens), sequence (P08047 whole entry, looked up): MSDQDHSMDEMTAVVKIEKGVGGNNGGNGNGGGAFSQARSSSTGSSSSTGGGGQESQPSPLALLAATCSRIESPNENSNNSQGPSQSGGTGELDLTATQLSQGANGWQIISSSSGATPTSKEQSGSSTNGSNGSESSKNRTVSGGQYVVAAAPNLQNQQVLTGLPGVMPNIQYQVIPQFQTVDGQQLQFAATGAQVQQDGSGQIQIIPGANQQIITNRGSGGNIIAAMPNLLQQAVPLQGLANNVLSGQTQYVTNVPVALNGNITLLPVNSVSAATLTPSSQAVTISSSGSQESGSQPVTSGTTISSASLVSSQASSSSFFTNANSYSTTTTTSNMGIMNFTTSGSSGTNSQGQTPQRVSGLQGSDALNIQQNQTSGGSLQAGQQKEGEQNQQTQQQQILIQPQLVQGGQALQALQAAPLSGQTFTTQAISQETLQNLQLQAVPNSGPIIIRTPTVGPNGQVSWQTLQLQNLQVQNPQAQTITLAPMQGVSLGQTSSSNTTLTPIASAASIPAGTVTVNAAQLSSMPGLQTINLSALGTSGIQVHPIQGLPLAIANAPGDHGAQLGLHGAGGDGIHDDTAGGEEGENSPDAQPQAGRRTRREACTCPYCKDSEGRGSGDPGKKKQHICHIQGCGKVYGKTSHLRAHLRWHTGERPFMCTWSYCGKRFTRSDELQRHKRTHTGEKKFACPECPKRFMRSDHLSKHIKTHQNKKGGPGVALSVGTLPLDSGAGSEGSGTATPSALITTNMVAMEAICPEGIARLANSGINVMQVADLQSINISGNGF
How it was run: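 HepG2 cells transiently transfected with multiplexed cis-regulated reporter constructs, chemical exposure 24 h. Reporter mRNA quantified by RT-PCR with capillary electrophoresis; bidirectional fit relative to DMSO.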

[16] = ATG_SREBP_CIS: Attagene CIS-FACTORIAL HepG2 Assay for human Sterol Regulatory Element Binding (SREBP) (AID 2282962); conditions: HepG2 Attagene cis-factorial SREBP reporter, mRNA; actives raise or lower the signal
How it was run: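 In this cis-format assay, HepG2 liver cells express reporters controlled by promoter elements responsive to native transcription factors. Exposure lasts 24 h; reporter mRNA fluorescence from capillary electrophoresis gives the signal, fitted bidirectionally against DMSO.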

[17] = target: Signal transducer and activator of transcription 3 (Homo sapiens) (UniProt P40763); assay: ATG_STAT3_CIS: Attagene CIS-FACTORIAL HepG2 Assay for human Signal Transducer and Activator of Transcription 3 (STAT3) (AID 2282963); conditions: HepG2, Attagene cis-factorial STAT3 reporter transcription; actives raise or lower the signal
Signal transducer and activator of transcription 3 (Homo sapiens), sequence (P40763 whole entry, looked up, the tested form may be a part): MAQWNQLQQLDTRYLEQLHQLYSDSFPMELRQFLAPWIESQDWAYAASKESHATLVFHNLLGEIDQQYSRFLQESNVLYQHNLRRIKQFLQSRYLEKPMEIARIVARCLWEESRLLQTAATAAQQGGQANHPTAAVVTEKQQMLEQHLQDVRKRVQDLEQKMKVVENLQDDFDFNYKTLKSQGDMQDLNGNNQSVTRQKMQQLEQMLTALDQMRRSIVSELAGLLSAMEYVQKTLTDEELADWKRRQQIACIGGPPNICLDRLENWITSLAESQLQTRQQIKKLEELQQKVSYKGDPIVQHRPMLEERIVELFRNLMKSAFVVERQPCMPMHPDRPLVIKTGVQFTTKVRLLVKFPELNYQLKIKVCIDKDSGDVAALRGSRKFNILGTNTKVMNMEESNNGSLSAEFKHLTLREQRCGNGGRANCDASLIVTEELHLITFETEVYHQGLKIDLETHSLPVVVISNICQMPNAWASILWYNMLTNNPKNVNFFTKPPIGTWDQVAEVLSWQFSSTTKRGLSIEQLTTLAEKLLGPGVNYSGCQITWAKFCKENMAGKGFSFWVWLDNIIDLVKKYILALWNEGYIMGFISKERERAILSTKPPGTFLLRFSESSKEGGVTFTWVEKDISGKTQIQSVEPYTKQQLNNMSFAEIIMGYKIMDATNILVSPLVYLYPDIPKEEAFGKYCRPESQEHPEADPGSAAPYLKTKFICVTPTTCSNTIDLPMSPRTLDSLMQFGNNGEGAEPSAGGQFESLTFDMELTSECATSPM
How it was run: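 Fluorescence intensity of 6-FAM-labelled reporter fragments, separated by capillary electrophoresis after RT-PCR, gave the signal. Cells were HepG2 transfected with cis-element reporter units and treated 24 h; fitting was bidirectional relative to DMSO.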

[18] = ATG_TA_CIS: Attagene CIS-FACTORIAL HepG2 Assay for human TA Basal Promoter (AID 2282964); conditions: HepG2 Attagene CIS-factorial TA basal promoter reporter; actives raise or lower the signal
How it was run: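 Transient MRTU transfection of HepG2 preceded 24 h compound exposure. Reporter mRNA levels were then read by RT-PCR with capillary electrophoresis, and this background-control endpoint was fitted bidirectionally to DMSO.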

[19] = ATG_TCF_b_cat_CIS: Attagene CIS-FACTORIAL HepG2 Assay for human T-Cell-Factor with beta-catenin (TCF/b-cat) (AID 2282965); conditions: HepG2 TCF/beta-catenin cis-reporter transcription, actives raise or lower the signal
How it was run: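 HepG2, transient MRTU transfection, cis-element-driven reporters (endogenous TFs). 24 h compound exposure. Readout: reporter mRNA by RT-PCR + 6-FAM primer extension, HpaI digest, capillary electrophoresis. Gain/loss fit vs DMSO baseline.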

[20] = ATG_PBREM_CIS: Attagene CIS-FACTORIAL HepG2 Assay for human Phenobarbital-responsive Enhancer Module (PBREM) (AID 2282955); conditions: HepG2 PBREM cis-reporter, Attagene multiplexed transcription; actives raise or lower the signal
How it was run: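 HepG2 cells transiently transfected with multiple cis-regulated reporter units measure endogenous transcription factor activity; 24 h compound exposure. Reporter mRNA quantified by RT-PCR, fluorescent labelling, HpaI digestion and capillary electrophoresis; bidirectional fit versus DMSO.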

Measured: AC50

CC[C@H](NC(=O)c1cc(F)ccc1NS(=O)(=O)c1cccc2cccnc12)c1ccccc1
inactive: [1] | [2] | [3] | [4] | [5] | [6] | [7] | [8] | [9] | [10] | [12] | [13] | [14] | [15] | [17] | [18] | [19]
active: [11] 0.0144 µM | [16] 27.1 µM

Cc1cccc2ccccc12
inactive: [1] | [3] | [4] | [5] | [6] | [7] | [8] | [9] | [20] | [10] | [12] | [13] | [14] | [15] | [16] | [17] | [18] | [19]

O=C(Nc1ccc(Cl)cc1)Nc1ccc(Cl)c(Cl)c1
inactive: [1] | [2] | [4] | [5] | [6] | [7] | [8] | [9] | [20] | [10] | [12] | [14] | [15] | [16] | [17] | [18] | [19]
active: [3] 5.89 µM | [11] 2.12 µM | [13] 4.17 µM

O=C(OCCCCCCOC(=O)c1ccccc1)c1ccccc1
inactive: [1] | [2] | [3] | [4] | [5] | [6] | [7] | [8] | [9] | [20] | [10] | [11] | [13] | [14] | [15] | [16] | [17] | [18] | [19]

CC1(C)NC(=O)N(c2ccc([N+](=O)[O-])c(C(F)(F)F)c2)C1=O
active: [11] 27.5 µM and 6.9 µM and 27.3 µM
inactive: [1] | [3] | [4] | [5] | [7] | [8] | [9] | [20] | [10] | [13] | [14] | [15] | [16] | [17] | [18] | [19]

Clc1cc(Cl)c2c(c1)N=C1CCCCCN1C2
active: [11] 13.2 µM | [19] 83.4 µM
inactive: [2] | [3] | [4] | [5] | [6] | [7] | [8] | [9] | [20] | [10] | [12] | [13] | [14] | [15] | [16] | [17] | [18]
